Screens from PubChem BioAssay.
A selection: hits, their analogues and other compounds. The true share with any hit is near 7.3%.
Rab9 prom act – activators of Rab9 promoter; Huh7 Rab9 promoter-luciferase reporter, luminescence, 24 h; Potency, µM (top dose mostly 9.22 µM), without a hit: at the top dose activation, negative = inhibition, hits mostly activators; 320,000 tested, 2.8% active; further: % of control where 0% means no effect; nearly all actives have a fitted effect of over 60% in size
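Using Huh7 cells stably transfected with Rab9 promoter–luciferase, compounds were incubated 24 h at 37 °C, 5% CO2; luciferase luminescence was read 10 min after reagent addition.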
SMN2 splice enh – SMN2 splice variant enhancement; HEK293 SMN2-luciferase splicing reporter, luminescence, 30-36 h; Potency, µM (doses to about 46.1 µM), for inactives: top-dose activity change, positive = activation, most hits filed as activators; 210,000 tested, 2.8% active; AID 1458; further: % of control where 0% means no effect; nearly all actives have a fitted effect of over 55% in size
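qHTS luciferase splicing reporter: luminescence rises when SMN2 exon 7 is included in transfected HEK293 cells. Compound exposure lasted 30-36 h at 37C, with 4.5 mM final sodium butyrate as control, followed by a ONE-Glo read.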
KinaseGlo FLuc – counter-screen: inhibitors of Kinase-Glo firefly luciferase; Q27757; Kinase-Glo luciferase, ATP luminescence, 8 min; Potency, µM (titrated, usually from 38.3 µM), for inactives: top-dose activity change, negative = inhibition, usual class: inhibitors; 200,000 tested, 0.28% active; further: on the % scale 0 is the no-effect control and ±100 the full control effect; nearly all actives have a fitted effect of over 60% in size
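Compounds were added to a substrate mix at pH 7.2 (50 mM imidazole, 10 uM ATP, within the enzyme's linear range), followed by Kinase-Glo detection reagent; luminescence was measured after 8 minutes at ambient temperature.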
NPC1 prom act – activators of NPC1 promoter; Huh7 NPC1 promoter luciferase reporter, 24 h; Potency, µM (doses to about 9.22 µM), for inactives: at the highest dose activation, most hits filed as activators; 320,000 tested, 2.4% active; further: % of control where 0% means no effect; nearly all actives have a fitted effect of over 60% in size
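NPC1 promoter–luciferase Huh7 cells; 24 h compound; luminescence.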
FLuc counter – counter-screen for miR-21 project: firefly luciferase inhibitors or activators; Potency, µM (series often up to 57.5 µM), inactives show top-dose activity change, negative = inhibition, hits mostly inhibitors; purified FLuc, Km substrates, luminescence inhibition; 360,000 tested, 6.9% active; P08659; AID 588342;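 further: plate controls were vehicle for no effect and reference inhibitor for full effect; nearly all actives have a fitted effect of over 55% in size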
Target sequence (P08659 whole entry, looked up): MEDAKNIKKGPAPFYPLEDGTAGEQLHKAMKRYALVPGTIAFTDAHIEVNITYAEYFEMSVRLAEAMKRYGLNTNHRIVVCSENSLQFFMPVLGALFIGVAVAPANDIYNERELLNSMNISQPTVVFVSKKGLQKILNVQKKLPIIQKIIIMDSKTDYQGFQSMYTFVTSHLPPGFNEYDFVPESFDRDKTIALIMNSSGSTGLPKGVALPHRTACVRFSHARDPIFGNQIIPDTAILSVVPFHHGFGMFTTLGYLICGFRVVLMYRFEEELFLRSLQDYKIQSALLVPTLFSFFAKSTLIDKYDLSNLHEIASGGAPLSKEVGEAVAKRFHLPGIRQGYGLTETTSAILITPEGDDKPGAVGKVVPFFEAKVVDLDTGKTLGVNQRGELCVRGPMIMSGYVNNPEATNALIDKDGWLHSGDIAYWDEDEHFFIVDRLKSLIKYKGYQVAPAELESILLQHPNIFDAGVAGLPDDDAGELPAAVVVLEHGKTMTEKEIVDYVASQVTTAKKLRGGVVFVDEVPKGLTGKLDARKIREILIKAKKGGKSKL
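Biochemical qHTS of compounds, final roughly 60 µM downward over six points, against 10 nM purified firefly luciferase using Km concentrations of substrates (10 uM D-luciferin, 10 uM ATP) in Tris acetate pH 7.5 buffer; luminescence output.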
The depositor's hits bear a star; u = inconclusive; x = not tested or not shown; [ ] = remark or other dose. The call rests on the fitted dose curve; in most records, active means well fitted curve in the direction sought with a large enough effect; inconclusive means small, poorly fitted or top-dose-only effect, or another doubt; inactive means no such curve, though single readings can be large; an effect the other way counts as inactive or inconclusive. Potency means the concentration at half of the fitted maximal effect.

SMILES	Rab9 prom act	SMN2 splice enh	KinaseGlo FLuc	NPC1 prom act	FLuc counter
COc1ccccc1C(=O)NCC(=O)Nc1ccc2c(c1)CCC2	26%	x	x	u	12µM*
Cc1cccc(OCC(=O)Nc2cccc(C(=O)NCC(C)C)c2)c1	-17%	-1%	-2%	-4%	u
COc1ccc(OC)c(-c2csc(NC(=O)C3=COCCO3)n2)c1	0%	x	x	1%	11µM*
CC1CCN(c2nc3ccc(C(=O)NCc4ccccc4Cl)cc3s2)CC1	x	-10%	x	x	6.7µM*
COc1ccc(NC(=O)c2ccc(C(=O)Nc3ccc(OC)cc3OC)cc2)c(OC)c1	-1%	-13%	0%	-2%	-3%
Cc1cccn2cc(-c3cccc(NS(=O)(=O)c4ccc(Cl)c(Cl)c4)c3)nc12	x	9%	x	x	9.5µM*
Nc1ccc(Oc2ccc3c(c2)OCO3)cc1	9%	6%	0%	15%	0%
COc1cc(C2Nc3ccccc3C(=O)N2c2ccc(Cl)cc2)c(Cl)cc1OCC(=O)O (stereo not given)	2.5µM*	13µM*	1%	3.2µM*	u
CSc1ccccc1NC(=O)c1ccc(N2CCCC2=O)cc1	u	x	x	u	15µM*
Cc1csc(=NC(=O)c2ccccc2)n1C	2.5µM*	11µM*	-25%	3.2µM*	13µM*
CN(C)c1ccc(N=Cc2ccco2)cc1	9%	-25%	11µM*	12%	4.8µM*
Nc1ccccc1-c1nc2ccccc2s1	4µM*	u	3%	u	11µM*
COCC1=Cc2cc3c(cc2C(C(C(=O)OC)C(=O)OC)N1C(=O)OC)OCO3 (stereo not given)	x	3%	-5%	x	x
COc1cccc(Nc2ncnc3sccc23)c1	u	x	x	u	17µM*
O=C(/C=C/c1ccc(O)c(O)c1)NC(=O)c1ccccc1O	11%	32µM*	-3%	u	9.5µM*
CSc1ccccc1NC(=O)c1cc2ncc(Br)cn2n1	u	3.2µM*	-1%	4%	8.5µM*
ClCCl	x	6%	x	x	x
CC(C)CC(=O)Nc1ccccc1OCc1cc(=O)n2ccccc2n1	x	x	x	x	-6%
O=C(Nc1ccc(N2CCCCC2)c(Cl)c1)c1cccnc1	2.8µM*	13µM*	-1%	2.8µM*	12µM*
O=C(Nc1ccn(Cc2ccc(Cl)cc2)n1)c1ccc2c(c1)OCO2	x	6%	-3%	x	21µM*
O=C(CN1CCN(S(=O)(=O)c2cc(Cl)ccc2Cl)CC1)Nc1cccc(F)c1	x	x	x	x	-9%
Clc1nc(Nc2ccc(N3CCOCC3)cc2)c2ccccc2n1	7%	-39%	2%	-6%	2%
CC1CCc2c(sc(NC(=O)c3ccc(Cn4cc([N+](=O)[O-])cn4)o3)c2C#N)C1 (stereo not given)	7%	3%	1%	9%	13µM*
O=c1c2ccccc2nc2sc3ccccc3n12	4µM*	14µM*	-7%	4µM*	5.4µM*
CC(=O)N1CCc2c(sc3c2c(=O)n(-c2ccccc2)c(=O)n3CC(=O)c2ccc(Cl)cc2)C1	x	8%	x	x	-1%
SMILES	Rab9 prom act	SMN2 splice enh	KinaseGlo FLuc	NPC1 prom act	FLuc counter
COc1ccc(Cc2noc(-c3ccc([N+](=O)[O-])cc3)n2)cc1OC	-10%	x	x	1%	0%
N#C/C(=C/c1cccs1)c1nc2ccccc2[nH]1	2.8µM*	u	-10%	u	u
CC1CCN(S(=O)(=O)c2ccc3c(ccc(=O)n3CC(=O)NCc3ccccc3)c2)CC1	x	x	x	x	-1%
Cc1ccc(C(=O)COC(=O)c2cnccn2)cc1	2%	4%	-5%	6%	6.7µM*
COc1cccc(NC(=O)c2oc3ccccc3c2NC(=O)Cc2cccc(C)c2)c1	x	17%	x	x	-1%
Cc1ccc(-c2nc(CS(=O)(=O)CC(=O)NCCCN(Cc3ccccc3)C(C)C)c(C)o2)cc1	-4%	x	x	-7%	-2%
Cc1cn(C2CC(N=[N+]=[N-])C(CO)O2)c(=O)[nH]c1=O (stereo not given)	x	0%	-2%	x	x
O=C(Nc1cccc(C(=O)Nc2cccc(Br)c2)c1)c1ccccc1	15%	x	x	-2%	u
COc1ccc([C@]23Cc4ccccc4C(O2)C2=C(O3)C(=O)c3ccccc3C2=O)cc1	-2%[1.84 µM]	x	x	0%[1.84 µM]	u
O=C1c2ccccc2S(=O)(=O)N1Cc1nc2ccccc2s1	-11%	-69%	-1%	u	19µM*
CCOc1ccccc1NC(=O)Cn1c(=O)n(CCC(C)C)c(=O)c2cccnc21	x	-2%	x	x	-5%
Cc1nc(NC(=O)CSc2nnnn2C)sc1C	u	11µM*	-3%	u	u
Cc1cccc(CNC(=O)c2ccc(NC(=O)N3CC(C)Sc4ccccc43)cc2)c1 (stereo not given)	x	-7%	x	x	4%
CN(C)c1ccc(CNC(=O)[C@@]2(C)C=C[C@@H](Cc3ccccc3)N2C)cc1	x	-8%	-5%	x	x
O=C(c1cc2cc(Br)ccc2o1)N1CCCC1	u	26%	0%	u	u
CC(=O)Nc1ccc(NC(=O)C(=O)c2cn(CC(=O)N3CCCC3)c3ccccc23)cc1	0%	x	x	7%	-13%
COc1ccc(N=Cc2c(O)cc(C)oc2=O)cc1	1%	2%	-16%	-6%	12µM*
O=C(CSc1ccc(Cl)cc1)Nc1cccc(-c2nc3ncccc3o2)c1	9%	-19%	0%	0%	-16%
CCc1ccc(C2=C(C)C(N3CCC(C(=O)NCCc4ccco4)CC3)=NS2(=O)=O)cc1	x	x	x	x	-1%
O=C(N/N=C/c1ccc(-n2ccnc2)cc1)c1cccs1	u	x	x	u	12µM*
O=C(N=Nc1c(O)[nH]c2ccccc12)c1cccs1	2.5µM*	11µM*	u	u	2.1µM*
Nc1nnc(CC(=O)N/N=C/c2ccc(-c3ccccc3)o2)s1	-7%	-1%	-2%	1%	u
COc1ccc(C(=O)CSc2ncnc3nc[nH]c23)cc1	-6%	x	x	-2%	u
COc1ccccc1NS(=O)(=O)c1ccc(O)c(C(=O)OCC(=O)c2ccc(Cl)cc2Cl)c1	-4%	-1%	7%	-8%	u
CC(C)(C)NC(=O)C(=O)N/N=C/c1cccs1	1.8µM*	u	-5%	u	15µM*
SMILES	Rab9 prom act	SMN2 splice enh	KinaseGlo FLuc	NPC1 prom act	FLuc counter
Cc1ccc(N=Nc2c(O)ccc3n[nH]nc23)cc1	u	x	x	1.6µM*	11µM*
N/C(=N\OC(=O)c1cccc(Cn2cc(C(F)(F)F)ccc2=O)c1)c1ccc(Cl)cc1	1%	x	x	22%	15µM*
CCCCc1ccc(NC(=O)COCC)cc1	25%	22%	-1%	13%	19µM*
COc1ccc(NC(=O)c2ccco2)cc1NC(=O)c1cc(OC)c(OC)c(OC)c1	x	8%	x	x	u
O=S(=O)(Cc1cc(-c2ccccc2)no1)c1ccccc1	u	u	2%	u	27µM*
O=C(OCCN1CCOCC1)c1ccc(Cl)cc1Cl	-1%	x	x	1%	24µM*
O=C(Nc1ccc2c(c1)OCCO2)c1ccc2nccnc2c1	0.79µM*	u	u	1µM*	3µM*
